# Among all 330,000 compounds or so, about 2,800 (0.85%) were called active. This is one part of a sample in which actives are shown more often than they occur.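 Rule for the calls: active = mean inhibition across replicates of 60% or more, whatever share of single replicates reaches that level; inconclusive = some that reach 60%, reason not given; inactive = mean inhibition across replicates below 60%.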
# Assay: MITF transcriptional activity suppression – cell-based, SK-MEL-5, single point, luciferase, primary screen (AID 488899)
# Details: SK-MEL-5 TRPM1 promoter luciferase, 24 h; at 12.5 µM; hits give high values
row,SMILES,inhibition
1,Cc1cc(C)c2nc3nc(C)cc(C)c3c(N)c2c1,69% (active)
2,CC(C)(C)OC(=O)C[C@H]1C/C=C\C[C@@H](CC(=O)N[C@H](CO)Cc2ccccc2)C(=O)NC[C@@H](c2ccccc2)OC1=O,4.03% (inactive)
3,CN(C)Cc1c(C(=O)N/N=C/c2ccccc2OCc2ccc(F)cc2)nnn1-c1nonc1N,-15.2% (inactive)
4,N#Cc1ccc(Oc2ccc(C(F)(F)F)cc2NC(=O)c2ccc(F)cc2)cc1,-2.39% (inactive)
5,C/C=N/N(c1ccccc1)c1ccccc1,2.93% (inactive)
6,CCc1cc(-c2nnc(SCC(=O)NC3CC3)n2C)cs1,-9% (inactive)
7,CC(=O)NC(CC(=O)Nc1nccs1)c1ccccc1 (stereo unspecified),-5.93% (inactive)
8,COc1ccc(CCNc2cc(N3CCN(C(=O)c4ccccc4OC)CC3)ccc2[N+](=O)[O-])cc1OC,77.2% (active)
9,CCOC(=O)N1CCN(c2c(NCCCN3CCCC(C)C3)c(=O)c2=O)CC1 (stereo unspecified),-5.22% (inactive)
10,CN1c2ccc(C=O)c3c(C=O)ccc(c23)N(C)C1(C)C,96.4% (active)
11,CSCCC(NS(=O)(=O)c1ccc2c(c1)oc(=O)n2C)C(=O)NC1CCCc2ccccc21 (stereo unspecified),4.17% (inactive)
12,O=C(O)c1cc(S(=O)(=O)N(Cc2ccccc2)c2cccc(C(F)(F)F)c2)ccc1Cl,11.3% (inactive)
13,C=CCNc1nnc(SCC(=O)N2CCCCC2)c2ccccc12,11.5% (inactive)
14,COc1ccccc1N1CCN(S(=O)(=O)c2ccc(Cl)cc2)CC1,8.65% (inactive)
15,CCOC(=O)C1=C(c2ccccc2)NC(=S)NC1c1ccc(Cl)cc1 (stereo unspecified),-19% (inactive)
16,COc1ccc(-n2c(C)nn(CC3CC3)c2=O)cc1,-0.556% (inactive)
17,N/C(=N\OC(=O)Nc1ccccc1)c1ccno1,-14% (inactive)
18,CN(c1ccc2nc3ccccc3c(=O)n2n1)C1CCCCC1,84.7% (active)
19,CC1=NNC(=O)C1CCC(=O)N/N=C(\C)c1ccc(Cl)cc1 (stereo unspecified),2.4% (inactive)
20,O=C1C=C(NS(=O)(=O)c2ccccc2)C(=O)c2ccccc21,65.7% (active)
21,CCOC(=O)c1c(C)[nH]c2c1-c1ccccc1C(=O)C2=O,106% (active)
22,COc1cc(O)c2c(=O)c3c(O)c(O)ccc3oc2c1OC,-1.36% (inactive)
23,COc1ccc(CCNC(=O)c2cnc(Cl)c(Cl)c2)cc1,1.33% (inactive)

row,SMILES,inhibition
1,O=C(Nc1ccc2ccccc2c1[N+](=O)[O-])c1ccccc1,-36.6% (inactive)
2,O=S1(=O)CCC(NC(=S)SCc2ccccc2Br)C1 (stereo unspecified),75.3% (active)
3,C#CCOCCOCCOCCNc1nc(N2CCOCC2)nc(N2CCN(C(=O)[C@H](Cc3ccc(O)cc3)n3cc(CCO)nn3)CC2)n1,4.74% (inactive)
4,CCCc1nc2c(c(=O)c3ccccc3n2C)c(=O)n1C1CCCCCC1,73.5% (active)
5,Cc1cccc(C(=O)OC(C)CN2CCN(C)CC2)c1 (stereo unspecified),-41.9% (inactive)
6,CC(C)Cn1c(CCC(=O)O)ccc1-c1cccs1,7.94% (inactive)
7,CN(C(=O)CSc1nncc2ccccc12)C1CCCCC1,-4.81% (inactive)
8,NN=C(NN=Cc1ccccc1)c1ccccc1,-40.6% (inactive)
9,OCC1(CO)CC2(C1)CC(CO)(CO)C2,-3.8% (inactive)
10,COC(=O)C(C)Oc1ccc2c(c1)O/C(=C\c1cccc(Br)c1)C2=O (stereo unspecified),-3.21% (inactive)
11,COc1cccc(CNCCc2c[nH]c3ccccc23)c1OCc1ccccc1F,95.2% (active)
12,CCCCN(C(=O)c1ccc(OC(F)(F)F)cc1)c1c(N)n(CCC)c(=O)[nH]c1=O,-1.56% (inactive)
13,O=C(NNC(=O)c1ccc(-n2cncn2)c([N+](=O)[O-])c1)c1ccccc1,-1.1% (inactive)
14,Cc1nnc(N/N=C/c2ccccn2)[nH]c1=O,79.6% (active)
15,CN(C)CCN=c1cc(-c2ccccc2)oc2ccc(Cl)cc12,-36.2% (inactive)
16,O=[N+]([O-])c1ccc(C=NN=Cc2ccc([N+](=O)[O-])cc2)cc1,-1.22% (inactive)
17,CC(=NCc1ccco1)c1c(C(F)(F)F)[nH]n(-c2nc3ccccc3s2)c1=O,-61.7% (inactive)
18,CSc1ccccc1NC(=O)C(C)N1C(=O)c2ccccc2S1(=O)=O (stereo unspecified),0.029% (inactive)
19,CN(C)CCCN(C(=O)c1ccc(S(=O)(=O)N2CCCc3ccccc32)cc1)c1nc2ccc(F)cc2s1,70.8% (active)
20,O=C1CC(N2CCN(C(c3ccccc3)c3ccccc3)CC2)C(=O)N1 (stereo unspecified),-6.57% (inactive)
21,O=[N+]([O-])/C=C/c1ccc2c(ccn2Cc2ccccc2)c1,69.6% (active)
22,COc1ccc2sc(-c3ccc(N(C)C)cc3)c(-c3ccc4cc[nH]c4c3)c2c1,-103% (inactive)
23,NS(=O)(=O)c1ccccc1NC(=O)c1c(O)c2ccccc2[nH]c1=O,-57.1% (inactive)

row,SMILES,inhibition
1,O=C(CN1CCN(c2ncccn2)CC1)Nc1ccccc1C(F)(F)F,18.5% (inactive)
2,CCOC(=O)N1CCN(S(=O)(=O)c2cc3c(cc2C)NC(=O)CO3)CC1,2.83% (inactive)
3,O=C(Nc1cc2c3c(c1)C1CCCC1CN3CC1CCCC21)c1ccc([N+](=O)[O-])cc1 (stereo unspecified),1.02% (inactive)
4,COc1cccc2sc3cc(NCC[C@@H]4CCCN4C)ccc3c(=O)c12,-35.6% (inactive)
5,CC(Oc1ccc(-c2ccccc2)c(F)c1)c1ccn(S(=O)(=O)c2cccc3ccccc23)n1 (stereo unspecified),-2.2% (inactive)
6,C/C(=N\NC(=O)c1ccoc1C)c1ccccc1O,-21.6% (inactive)
7,O=C(Nc1c[nH]c(=O)[nH]c1=O)OCc1ccccc1,0.994% (inactive)
8,Cc1cc(NC(=O)CN2CCCC(C)C2)n(-c2nc3ccccc3s2)n1 (stereo unspecified),1.1% (inactive)
9,O=C(O)c1ccc(Cn2cnc3c(=S)nc[nH]c32)cc1,-0.814% (inactive)
10,NC(=O)C1(N2CCCC2)CCN(Cc2ccccc2)CC1,-3.66% (inactive)
11,CCOC(=O)c1c(C)[nH]c(C(=O)NCCN2CCOCC2)c1C,8.7% (inactive)
12,CCC1=Nc2cc(C(=O)NCCN3CCCC3)ccc2Sc2ccc(C)cc21,-15.3% (inactive)
13,CC(C)OC(=O)c1ccc(NCc2cc(O)ccc2O)cc1Cl,5.02% (inactive)
14,Cc1ccc(NC(=O)c2cccc(S(=O)(=O)N3CCCc4ccccc43)c2)nc1,23.9% (inactive)
15,S=C(NCc1cccnc1)Nc1ccc(Cl)cc1Cl,-6.79% (inactive)
16,Cc1coc2c(O)cc3c(c12)OC1(N2CCCCC2)C(=O)NCCCC31 (stereo unspecified),77.4% (active)
17,COc1ccc(C(CCNCc2ccccc2F)c2ccc(F)cc2)cc1 (stereo unspecified),-10.4% (inactive)
18,O=S(=O)(NCc1ccccc1Cl)c1cnc[nH]1,9.3% (inactive)
19,COc1ccc(CNCCCn2cnc3c(OCc4ccccc4)ncnc32)cc1,-4.78% (inactive)
20,COc1ccc(NC(=O)C(=O)NCC(=O)Nc2cccc(C(F)(F)F)c2)cc1,3.29% (inactive)
21,CC1CCN(C(=O)c2cccc(S(=O)(=O)N3CCCc4ccccc43)c2)CC1,7.39% (inactive)
22,COc1cc([N+](=O)[O-])ccc1NC(=O)COC(=O)CCOc1ccc(C)cc1,8.46% (inactive)
23,O=C1/C(=C\c2ccc([N+](=O)[O-])cc2)CS(=O)(=O)C/C1=C/c1ccc([N+](=O)[O-])cc1,106% (active)

row,SMILES,inhibition
1,Cc1c(NC(=O)Nc2ccccc2Cl)sc(=S)n1C,-9.97% (inactive)
2,O=C1NCC(c2ccccc2)(c2ccccc2)C(=O)N1,-7.87% (inactive)
3,COc1cccc(CC(=NO)c2cccc(OC)c2)c1,-0.084% (inactive)
4,CC1C(=O)N(Cc2ccccc2)c2ccccc2N1C(=O)c1ccccc1 (stereo unspecified),8.87% (inactive)
5,COc1ccc(OC)c(-c2c(=O)n(OCc3ccccc3Br)c3ccccc3[n+]2[O-])c1,15.9% (inactive)
6,CCCCOc1ccc(C(=O)N/C(=C/C=C/c2ccccc2)C(=O)N2CCOCC2)cc1,0.224% (inactive)
7,Cc1cc(F)ccc1NC(=S)NCCc1ccccc1,7.66% (inactive)
8,Cc1ccc(SCC(=O)NC(=O)NCc2ccco2)c(C)c1,9.21% (inactive)
9,C=CCn1c(C)cc(C2=NNC(=NCC)SC2)c1C,98.4% (active)
10,CCOC(=O)C1(Cc2ccccc2C)CCCN(S(C)(=O)=O)C1 (stereo unspecified),0.048% (inactive)
11,O=C(c1cc(COc2ccc(F)cc2F)on1)N1CCOCC1,-44.5% (inactive)
12,CCCc1ccc(OCc2ccc(C(=O)N/N=C/c3cccc([N+](=O)[O-])c3)o2)c(OC)c1,69.2% (active)
13,CCN(CC)S(=O)(=O)c1ccc(Cl)c(NC(=O)c2ccncc2)c1,0.4% (inactive)
14,CCN(CC)CCNS(=O)(=O)c1ccc(/C=C/C(=O)O)cc1,14.7% (inactive)
15,CCCCOc1ccc(C(=O)NN2CCN(C)CC2)cc1,-7.2% (inactive)
16,CCN(CC)c1ccc(/C=N/NC(=O)c2cnccn2)c(O)c1,25.3% (inactive)
17,COCCN1C(=O)C(=O)/C(=C(/O)c2ccc(S(=O)(=O)N3CCOCC3)cc2)C1c1ccc(OC)c(OC)c1 (stereo unspecified),2.98% (inactive)
18,Cc1ccc(-n2c(O)c(C=Nc3ccc(S(=O)(=O)Nc4ncccn4)cc3)c3ccccc3c2=O)cc1C,7.63% (inactive)
19,CC(=O)Nc1ccc(Nc2cc(C)nc(Nc3ccc(NC(C)=O)cc3)n2)cc1,-5.88% (inactive)
20,C=C(C)C(=O)O[C@H]1C/C(C)=C\C(=O)/C=C(\C)[C@H](O)[C@@H]2OC(=O)C(=C)[C@@H]21,85.9% (active)
21,O=C(CCl)Nc1cccc(CP(=O)(c2ccccc2)c2ccccc2)c1,5.96% (inactive)
22,CCOC(=O)c1ccccc1OC(=O)Oc1ccccc1C(=O)OCC,24% (inactive)

# Source: PubChem BioAssay AID488899 (Broad Institute, 2010)
